In PubChem BioAssay (Tox21):
Unmarked numbers belong to inactive results. Records with an inconclusive call do not appear. Activity calls are given as the source filed them. The call rests on the fitted dose curve.

Target: Acetylcholinesterase (Homo sapiens) (UniProt P22303)
Assay: Acetylcholinesterase (AChE) small molecule antagonists: enzyme-based qHTS assay (AID 1347397); further: nearly all actives have a fitted effect of over 55% in size
Details: Potency: AChE enzyme activity inhibition; outcome: AChE enzyme activity inhibition; series mostly up to 115 µM; activity change, negative = inhibition: at the top concentration
Outline: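 Tox21 library chemicals are tested in qHTS format against recombinant human AChE. The enzyme, dispensed at 50 mU/mL, sits with compound for 30 min at room temperature. A DTNB–acetylthiocholine cocktail follows, and colour is read after 10 min.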
On the % scale 0 is the no-effect control and ±100 the full control effect; potency means the concentration at half of the fitted maximal effect.

Acetylcholinesterase (Homo sapiens), sequence (P22303 whole entry, looked up): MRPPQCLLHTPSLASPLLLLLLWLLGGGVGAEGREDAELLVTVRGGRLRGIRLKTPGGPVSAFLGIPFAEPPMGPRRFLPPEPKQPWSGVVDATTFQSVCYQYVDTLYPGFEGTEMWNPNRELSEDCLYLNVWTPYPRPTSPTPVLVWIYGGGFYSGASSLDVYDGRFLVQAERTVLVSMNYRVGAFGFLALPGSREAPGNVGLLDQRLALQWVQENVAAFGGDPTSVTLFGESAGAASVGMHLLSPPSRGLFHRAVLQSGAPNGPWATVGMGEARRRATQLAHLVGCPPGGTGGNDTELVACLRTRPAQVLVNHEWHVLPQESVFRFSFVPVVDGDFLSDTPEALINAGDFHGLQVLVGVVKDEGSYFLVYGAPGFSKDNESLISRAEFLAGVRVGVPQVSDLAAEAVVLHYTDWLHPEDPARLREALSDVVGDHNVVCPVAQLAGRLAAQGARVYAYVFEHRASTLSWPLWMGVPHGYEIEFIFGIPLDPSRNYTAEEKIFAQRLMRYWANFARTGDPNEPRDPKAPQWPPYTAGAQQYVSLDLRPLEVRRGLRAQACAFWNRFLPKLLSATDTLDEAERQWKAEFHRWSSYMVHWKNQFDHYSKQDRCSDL

SMILES	activity change, negative = inhibition	Potency
C=CC(=O)CCCCC	-0.275%	–
COc1cc(OC)nc(O[C@H](C(=O)O)C(OC)(c2ccccc2)c2ccccc2)n1	1.77% [at 53 µM]	–
CNC(=O)[C@H]1O[C@@H](n2cnc3c(NCc4cc(Cl)ccc4OCc4cc(C)no4)ncnc32)[C@H](O)[C@@H]1N	0.494%	–
OCc1cccnc1	–	inactive
Cc1cnc(C(=O)NCCc2ccc(S(=O)(=O)NC(=O)NC3CCCCC3)cc2)cn1	–	inactive
CC(C)(C)[C@@H](O)[C@@H](Cc1ccc(Cl)cc1)n1cncn1	–	inactive
CCCCC/C(=C\c1ccccc1)CO	0.409%	–
OC[C@H]1O[C@@](CO)(O[C@H]2O[C@H](CO)[C@@H](O)[C@H](O)[C@H]2O)[C@@H](O)[C@@H]1O	–	inactive
CC(C(=O)O)c1cccc(C(=O)c2ccccc2)c1 (stereo not given)	–	inactive
CCCC(=O)Nc1ccc(OCC(O)CNC(C)C)c(C(C)=O)c1 (stereo not given)	0.139% [at 53 µM]	–
CC1=C(C(=O)O)N2C(=O)[C@@H](NC(=O)[C@H](N)c3ccccc3)[C@H]2SC1	-1.39% [at 53 µM]	–
CC(C)NC[C@@H](O)COc1ccc(CC(N)=O)cc1	-0.831% [at 53 µM]	–
CCOCCOCCOCCO	–	inactive
CCCCOC(=O)C(C)Oc1ccc(Oc2ccc(C(F)(F)F)cn2)cc1 (stereo not given)	-1.58%	–
CC(=O)/C(C)=C/C1C(C)=CCCC1(C)C (stereo not given)	0.264%	–
O=C(NO)C1(NS(=O)(=O)c2ccc(Oc3ccc(F)cc3)cc2)CCOCC1	-0.263%	–
O=c1cc(-c2ccc(O)cc2)oc2cc(O)cc(O)c12	–	inactive
Cc1ccc(S(=O)(=O)NC(=O)NC2CCCCC2)cc1	0.139% [at 53 µM]	–
Cc1c(C)c2c(c(C)c1OC(=O)c1cccnc1)CC[C@@](C)(CCC[C@H](C)CCC[C@H](C)CCCC(C)C)O2	0.0073% [at 53 µM]	–
CCCCCCCCCCCCCCBr	-0.0937%	–

SMILES	activity change, negative = inhibition	Potency
COc1cc(NCc2ccc3nc(N)nc(N)c3c2C)cc(OC)c1OC	–	30.9 µM (active)
C=CCCCCCCCCO	-0.137%	–
O=c1[nH]nnc2ccccc12	–	inactive
Cc1cccc(Nc2ccncc2S(=O)(=O)NC(=O)NC(C)C)c1	0.619% [at 53 µM]	–
Cc1ccc(/C(=C\CN2CCCC2)c2ccccn2)cc1	1.77% [at 53 µM]	–
O=C(O)CNCC(=O)O	-0.541% [at 10.5 µM]	–
CN(C)C(=O)C(CCN1CCC(O)(c2ccc(Cl)cc2)CC1)(c1ccccc1)c1ccccc1	1.08% [at 53 µM]	–
CCC(C)OC(=O)N1CCCCC1CCO (stereo not given)	0.375%	–
CCOC(=O)c1c(N)sc2c1CCN(Cc1ccccc1)C2	–	24.5 µM (active)
NC(=O)c1nc(-c2cccc(-c3cc(F)ccc3OCC(F)(F)C(F)(F)F)c2)n[nH]1	-4.23%	–
CC[C@]1(O)C[C@@H]2CN(CCc3c([nH]c4ccccc34)[C@@](C(=O)OC)(c3cc4c(cc3OC)N(C)[C@H]3[C@@](O)(C(=O)OC)[C@H](OC(C)=O)[C@]5(CC)C=CCN6CC[C@]43[C@@H]65)C2)C1	–	inactive
Cc1onc(-c2ccccc2Cl)c1C(=O)N[C@@H]1C(=O)N2[C@@H]1SC(C)(C)[C@@H]2C(=O)O	-0.434% [at 53 µM]	–
C[N+]1(C)CCC(OC(=O)C(O)(c2ccccc2)C2CCCC2)C1 (stereo not given)	-0.0054% [at 53 µM]	–
O=S(=O)(c1cccc2cnccc12)N1CCCNCC1	3.96% [at 53 µM]	–
CCCCCCCCCCCCCCCCCC(=O)OCC(O)CO (stereo not given)	–	inactive
CCNc1cc(O)ccc1C	-1.91%	–
N[C@@H](Cc1ccc(O)cc1)C(=O)O	-0.135% [at 10.5 µM]	–
CC(=O)OC/C=C(/C)CCC=C(C)C	-1.29%	–
O=c1n(CC2CO2)c(=O)n(CC2CO2)c(=O)n1CC1CO1 (stereo not given)	–	inactive
c1cc(N(CC2CO2)CC2CO2)ccc1Cc1ccc(N(CC2CO2)CC2CO2)cc1 (stereo not given)	0.129%	–

Target: Acetylcholinesterase (Homo sapiens) (UniProt P22303)
Assay: Acetylcholinesterase (AChE) small molecule antagonists: fluorescence cell-based qHTS assay (AID 1347398); further: nearly all actives have a fitted effect of over 50% in size
Details: SH-SY5Y cells; Potency: AChE activity; outcome: AChE activity; series mostly up to 115 µM; activity change, negative = inhibition: at the top concentration
Outline: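 Cellular AChE inhibition: SH-SY5Y cells treated with test chemical for 30 min at 37 C, then acetylthiocholine hydrolysis followed over 40 min at room temperature via thiocholine-reactive Thiolite Green fluorescence (490/520 nm).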

SMILES	activity change, negative = inhibition	Potency
C=CC(=O)CCCCC	0.0383%	–
COc1cc(OC)nc(O[C@H](C(=O)O)C(OC)(c2ccccc2)c2ccccc2)n1	10.3% [at 53.7 µM]	–
CNC(=O)[C@H]1O[C@@H](n2cnc3c(NCc4cc(Cl)ccc4OCc4cc(C)no4)ncnc32)[C@H](O)[C@@H]1N	-1.33%	–
OCc1cccnc1	–	inactive
Cc1cnc(C(=O)NCCc2ccc(S(=O)(=O)NC(=O)NC3CCCCC3)cc2)cn1	–	inactive
CC(C)(C)[C@@H](O)[C@@H](Cc1ccc(Cl)cc1)n1cncn1	–	inactive
CCCCC/C(=C\c1ccccc1)CO	-2.5%	–
OC[C@H]1O[C@@](CO)(O[C@H]2O[C@H](CO)[C@@H](O)[C@H](O)[C@H]2O)[C@@H](O)[C@@H]1O	–	inactive
CC(C(=O)O)c1cccc(C(=O)c2ccccc2)c1 (stereo not given)	–	inactive
CCCC(=O)Nc1ccc(OCC(O)CNC(C)C)c(C(C)=O)c1 (stereo not given)	-12.7% [at 53.7 µM]	–
CC1=C(C(=O)O)N2C(=O)[C@@H](NC(=O)[C@H](N)c3ccccc3)[C@H]2SC1	7.63% [at 53.7 µM]	–
CC(C)NC[C@@H](O)COc1ccc(CC(N)=O)cc1	3.76% [at 53.7 µM]	–
CCOCCOCCOCCO	–	inactive
CCCCOC(=O)C(C)Oc1ccc(Oc2ccc(C(F)(F)F)cn2)cc1 (stereo not given)	-3.29%	–
CC(=O)/C(C)=C/C1C(C)=CCCC1(C)C (stereo not given)	-6.52%	–
O=C(NO)C1(NS(=O)(=O)c2ccc(Oc3ccc(F)cc3)cc2)CCOCC1	10.5%	–
O=c1cc(-c2ccc(O)cc2)oc2cc(O)cc(O)c12	–	inactive
Cc1ccc(S(=O)(=O)NC(=O)NC2CCCCC2)cc1	2.12% [at 53.7 µM]	–
Cc1c(C)c2c(c(C)c1OC(=O)c1cccnc1)CC[C@@](C)(CCC[C@H](C)CCC[C@H](C)CCCC(C)C)O2	6.17% [at 53.7 µM]	–
CCCCCCCCCCCCCCBr	-1.65%	–

SMILES	activity change, negative = inhibition	Potency
COc1cc(NCc2ccc3nc(N)nc(N)c3c2C)cc(OC)c1OC	–	3.09 µM (active)
C=CCCCCCCCCO	3.56%	–
O=c1[nH]nnc2ccccc12	–	inactive
Cc1cccc(Nc2ccncc2S(=O)(=O)NC(=O)NC(C)C)c1	18% [at 53.7 µM]	–
Cc1ccc(/C(=C\CN2CCCC2)c2ccccn2)cc1	-9.17% [at 53.7 µM]	–
O=C(O)CNCC(=O)O	-0.972% [at 10.5 µM]	–
CN(C)C(=O)C(CCN1CCC(O)(c2ccc(Cl)cc2)CC1)(c1ccccc1)c1ccccc1	-16.5% [at 53.7 µM]	–
CCC(C)OC(=O)N1CCCCC1CCO (stereo not given)	-0.317%	–
CCOC(=O)c1c(N)sc2c1CCN(Cc1ccccc1)C2	–	12.3 µM (active)
NC(=O)c1nc(-c2cccc(-c3cc(F)ccc3OCC(F)(F)C(F)(F)F)c2)n[nH]1	-1.16%	–
CC[C@]1(O)C[C@@H]2CN(CCc3c([nH]c4ccccc34)[C@@](C(=O)OC)(c3cc4c(cc3OC)N(C)[C@H]3[C@@](O)(C(=O)OC)[C@H](OC(C)=O)[C@]5(CC)C=CCN6CC[C@]43[C@@H]65)C2)C1	–	inactive
Cc1onc(-c2ccccc2Cl)c1C(=O)N[C@@H]1C(=O)N2[C@@H]1SC(C)(C)[C@@H]2C(=O)O	3.49% [at 53.7 µM]	–
C[N+]1(C)CCC(OC(=O)C(O)(c2ccccc2)C2CCCC2)C1 (stereo not given)	-15.9% [at 53.7 µM]	–
O=S(=O)(c1cccc2cnccc12)N1CCCNCC1	2.05% [at 53.7 µM]	–
CCCCCCCCCCCCCCCCCC(=O)OCC(O)CO (stereo not given)	–	inactive
CCNc1cc(O)ccc1C	-6.67%	–
N[C@@H](Cc1ccc(O)cc1)C(=O)O	10.1% [at 10.5 µM]	–
CC(=O)OC/C=C(/C)CCC=C(C)C	-0.109%	–
O=c1n(CC2CO2)c(=O)n(CC2CO2)c(=O)n1CC1CO1 (stereo not given)	–	inactive
c1cc(N(CC2CO2)CC2CO2)ccc1Cc1ccc(N(CC2CO2)CC2CO2)cc1 (stereo not given)	-10.8%	–
